According to PubChem BioAssay (Tox21):
Results filed as inconclusive are left out. Calls of active or inactive are those of the source. Unless noted, calls come from the whole dose curve.

Assays:
[1] = Nuclear factor erythroid 2-related factor 2/antioxidant responsive element (Nrf2/ARE) small molecule agonists: qHTS cell viability counter screen in human keratinocytes (AID 1919968; active = well fitted curve in the direction sought with a large enough effect in the repeat runs; an effect the other way counts as inactive or inconclusive; note: nearly all actives have a fitted effect of over 55% in size)
Outline: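 Viability counter-screen: KeratinoSens reporter cells, DMSO-delivered compounds, 23 h at 37 C, CellTiter-Fluor fluorescence.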

[2] = Nuclear factor erythroid 2-related factor 2/antioxidant responsive element (Nrf2/ARE) small molecule agonists: luciferase reporter gene qHTS assay in human keratinocytes (AID 1919969); note: nearly all actives have a fitted effect of over 35% in size
[3] = target: Gonadotropin-releasing hormone receptor (Homo sapiens) (UniProt P30968); assay: Human gonadotropin-releasing hormone receptor (GnRHR) small molecule agonists, calcium flux assay in GnRHR-HEK293 cells (AID 1920063); note: nearly all actives have a fitted effect of over 35% in size
Outline: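 Tox21-format agonist screen using human GnRHR-expressing HEK293 cells and a fluorescent calcium dye; kinetic 3-min fluorescence reading after compound addition, 15-point concentration series run in triplicate.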

[4] = target: KiSS-1 receptor (Homo sapiens) (UniProt Q969F8); assay: Human kisspeptin (KISS1R) small molecule agonists, calcium flux assay in KISS1R-HEK293 cells (AID 1920064; active = well fitted curve in the direction sought with a large enough effect in the repeat runs; an effect the other way counts as inactive or inconclusive)
Outline: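 Intracellular calcium mobilization in KISS1R-HEK293 cells was recorded by fluorescence (Ex/Em 480/540) for 3 min following compound addition to cells pre-loaded 1 h with calcium dye.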

[5] = G protein-coupled receptor (GPCR) small molecule agonists, calcium flux assay: HEK293 wild type cell line counter screen (AID 1920065)
Outline: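 In this agonist-mode screen, ATP is the positive control and DMSO the vehicle. Cells grow 18 h before a 1 h dye incubation at 37 C; signal is taken at Ex/Em 480/540 over 3 min.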

[6] = p53 small molecule agonists, cell-based qHTS assay with human liver microsomes (AID 1963577)
Outline: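 Compounds act here after metabolic activation: human liver microsomes and NADPH, both at 0.5 mg/mL final, were co-added to p53RE-bla cells. Incubation ran 16 h at 37 C, followed by LiveBLAzer detection.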

[7] = p53 small molecule agonists, cell-based qHTS assay with rat liver microsomes (AID 1963578)
Outline: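 Read-out is beta-lactamase reporter fluorescence (LiveBLAzer, 2 h, room temperature, dark) in p53RE-bla cells treated 16 h at 37 C with compound, rat liver microsomes and NADPH, both 0.5 mg/mL final.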

[8] = p53 small molecule agonists, cell-based qHTS assay with human liver microsomes: qHTS cell viability counter screen (AID 1963579); note: nearly all actives have a fitted effect of over 45% in size
Outline: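 Cells carrying the p53 response-element beta-lactamase reporter are treated for 16 h at 37 C with test compounds in the presence of human liver microsomes and NADPH (both 0.5 mg/mL final); ATP-based CellTiter-Glo luminescence then reports viability.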

[9] = p53 small molecule agonists, cell-based qHTS assay with rat liver microsomes: qHTS cell viability counter screen (AID 1963580); note: nearly all actives have a fitted effect of over 45% in size
Outline: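 Intracellular ATP, by CellTiter-Glo luminescence, defines viability. HCT-116 p53RE-bla cells, 4,000 per well, were compound-treated in the presence of rat liver microsomes and NADPH for 16 h at 37 C.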

[10] = p53 small molecule agonists, cell-based qHTS assay: qHTS cell viability counter screen (AID 1963581); note: nearly all actives have a fitted effect of over 45% in size
Outline: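 Compounds are pinned onto HCT-116 p53RE-bla cells and left 16 h at 37 C. Following the reporter FRET read, ATP is quantified by CellTiter-Glo luminescence after 30 min at room temperature.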

[11] = p53 small molecule agonists, cell-based qHTS assay (AID 1963582; active = well fitted activation curve with a large enough effect in the signal ratio in the repeat runs, not every such curve was filed as active; the % refers to the signal ratio)
Outline: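 Agonist activity was scored from beta-lactamase FRET fluorescence in p53RE-bla cells treated 16 h at 37 C with compounds in DMSO, substrate incubation being 2 h at room temperature.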

[12] = target: 5-hydroxytryptamine receptor 2A (Homo sapiens) (UniProt P28223); assay: 5-hydroxytryptamine receptor 2A (HTR2A) small molecule antagonists, cell-based qHTS assay (AID 1963586); note: nearly all actives have a fitted effect of over 45% in size
Outline: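 Antagonist-mode intracellular calcium assay: DOI (4 nM) added after 5 min compound pre-incubation at room temperature to dye-loaded HTR2A-CHO cells. Fluorescence followed for 3 min, sampled every second.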

[13] = target: 5-hydroxytryptamine receptor 2A (Homo sapiens) (UniProt P28223); assay: 5-hydroxytryptamine receptor 2A (HTR2A) small molecule agonists, cell-based qHTS assay (AID 1963587); note: nearly all actives have a fitted effect of over 30% in size
Outline: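 Kinetic calcium-flux fluorescence (2 min, 1 sec intervals) after compound addition in agonist mode. HTR2A-CHO cells were cultured 18 h, then dye-loaded 1 h at 37 C.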

[14] = target: Muscarinic acetylcholine receptor M1 (Homo sapiens) (UniProt P11229); assay: Cholinergic receptor muscarinic 1 (CHRM1) small molecule antagonists, cell-based qHTS assay (AID 1963588); note: nearly all actives have a fitted effect of over 40% in size
Outline: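 CHRM1-CHO calcium-flux assay, antagonist mode. Cells were seeded 18 h, dye-loaded 1 h at 37 C and given compound for 5 min at RT, then acetylcholine was added at 50nM. FDSS fluorescence was read 3 min; 15 concentrations, three runs.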

[15] = target: Muscarinic acetylcholine receptor M1 (Homo sapiens) (UniProt P11229); assay: Cholinergic receptor muscarinic 1 (CHRM1) small molecule agonists, cell-based qHTS assay (AID 1963589); note: nearly all actives have a fitted effect of over 35% in size
Outline: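 Stable CHRM1-CHO cells (human receptor) were incubated 18 h, dye-loaded for 1 h at 37 C and exposed to test compounds for agonist activity, with calcium-dependent fluorescence followed kinetically.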

[16] = cAMP Responsive Elements (CRE) small molecule agonists, cell-based qHTS assay (AID 1963590)
Outline: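 FRET-based beta-lactamase readout (LiveBLAzer B/G, 2 h RT) quantified CRE activation in HEK 293T CRE-bla cells after 3 h treatment with DMSO-dissolved compounds.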

[17] = cAMP Responsive Elements (CRE) small molecule antagonists, cell-based qHTS assay (AID 1963591; active = well fitted inhibition curve with a large enough effect in the signal ratio in the repeat runs, not every such curve was filed as active; the % refers to the signal ratio)
Outline: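 qHTS in CRE-bla HEK 293T cells: compound in DMSO, then 0.25 uM NKH477 (final), 3 h at 37 °C/5% CO2; beta-lactamase FRET read-out after 2 h substrate incubation.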

[18] = target: Beta-2 adrenergic receptor (Homo sapiens) (UniProt P07550); assay: Adrenergic beta2 receptor (ADRB2) small molecule antagonists, cell-based qHTS assay (AID 1963592); note: series mostly up to about 92 µM; nearly all actives have a fitted effect of over 50% in size
Outline: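 Cells (CHO, stable ADRB2 overexpression) incubated 18-20hr at 37C; compounds added from DMSO; agonist mix (1nM isoproterenol, 100uM IBMX, 25uM Ro-20-1724) added; 0.5hr RT; d2-cAMP and anti-cAMP-cryptate added; 1hr RT; 665/615 nm read.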

[19] = target: D(2) dopamine receptor (Homo sapiens) (UniProt P14416); assay: Dopamine D2 receptor (DRD2) small molecule agonists, cell-based qHTS assay (AID 1963594); note: nearly all actives have a fitted effect of over 35% in size
Outline: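 cAMP accumulation in DRD2-HEK293 cells measured by HTRF after 1 h detection; compounds added 10 min before NKH477 (200nM […]) forskolin-analogue stimulation, 30 min at room temperature, with Ro20-1724 present at 0.1 mM final.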

[20] = target: D(2) dopamine receptor (Homo sapiens) (UniProt P14416); assay: Dopamine D2 receptor (DRD2) small molecule antagonists, cell-based qHTS assay (AID 1963595; active = well fitted inhibition curve with a large enough effect in the signal ratio in the repeat runs, with a control signal flat; the % refers to the signal ratio)
Outline: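 Antagonism was scored as restored cAMP in HEK293-DRD2 cells. These cells were stimulated with 200 nM NKH477 and 12 nM quinpirole for 30 min at room temperature, in the presence of 0.1 mM Ro20-1724.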

Measured: Potency

Chain of 5-hydroxytryptamine receptor 2A (Homo sapiens) (P28223 whole entry, looked up): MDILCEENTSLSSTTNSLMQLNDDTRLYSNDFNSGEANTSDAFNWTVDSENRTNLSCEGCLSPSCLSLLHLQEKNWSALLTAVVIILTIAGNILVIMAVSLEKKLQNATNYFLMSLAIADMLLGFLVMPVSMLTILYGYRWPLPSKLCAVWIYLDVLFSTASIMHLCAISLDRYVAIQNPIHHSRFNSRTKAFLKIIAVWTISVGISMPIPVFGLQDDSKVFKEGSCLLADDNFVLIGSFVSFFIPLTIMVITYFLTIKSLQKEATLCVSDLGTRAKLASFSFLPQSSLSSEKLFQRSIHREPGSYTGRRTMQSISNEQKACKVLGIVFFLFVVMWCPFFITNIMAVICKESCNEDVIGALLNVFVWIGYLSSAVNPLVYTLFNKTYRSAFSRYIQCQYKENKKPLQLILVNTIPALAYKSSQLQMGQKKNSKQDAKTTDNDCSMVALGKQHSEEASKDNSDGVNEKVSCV
Chain of D(2) dopamine receptor (Homo sapiens) (P14416 whole entry, looked up): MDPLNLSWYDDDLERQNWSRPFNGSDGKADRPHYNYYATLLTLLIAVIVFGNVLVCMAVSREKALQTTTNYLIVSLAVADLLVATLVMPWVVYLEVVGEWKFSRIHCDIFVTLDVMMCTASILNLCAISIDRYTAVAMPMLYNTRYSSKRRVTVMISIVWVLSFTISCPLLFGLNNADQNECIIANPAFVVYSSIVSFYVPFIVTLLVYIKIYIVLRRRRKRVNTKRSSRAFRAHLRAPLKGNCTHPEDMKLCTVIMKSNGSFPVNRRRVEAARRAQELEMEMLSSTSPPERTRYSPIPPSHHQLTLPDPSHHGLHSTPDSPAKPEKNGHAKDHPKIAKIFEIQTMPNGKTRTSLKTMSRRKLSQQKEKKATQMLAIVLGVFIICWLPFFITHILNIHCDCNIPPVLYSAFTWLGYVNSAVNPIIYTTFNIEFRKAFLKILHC
Chain of Gonadotropin-releasing hormone receptor (Homo sapiens) (P30968 whole entry, looked up): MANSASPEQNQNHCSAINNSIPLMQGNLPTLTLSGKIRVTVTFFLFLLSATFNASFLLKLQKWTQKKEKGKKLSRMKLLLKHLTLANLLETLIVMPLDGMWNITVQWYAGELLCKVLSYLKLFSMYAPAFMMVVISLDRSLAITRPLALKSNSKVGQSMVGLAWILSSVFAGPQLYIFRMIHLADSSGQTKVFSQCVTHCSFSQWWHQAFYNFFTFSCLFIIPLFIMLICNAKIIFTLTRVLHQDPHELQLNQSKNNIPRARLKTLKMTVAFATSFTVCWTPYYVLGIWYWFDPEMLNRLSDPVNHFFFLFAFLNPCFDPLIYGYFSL
Chain of KiSS-1 receptor (Homo sapiens) (Q969F8 whole entry, looked up): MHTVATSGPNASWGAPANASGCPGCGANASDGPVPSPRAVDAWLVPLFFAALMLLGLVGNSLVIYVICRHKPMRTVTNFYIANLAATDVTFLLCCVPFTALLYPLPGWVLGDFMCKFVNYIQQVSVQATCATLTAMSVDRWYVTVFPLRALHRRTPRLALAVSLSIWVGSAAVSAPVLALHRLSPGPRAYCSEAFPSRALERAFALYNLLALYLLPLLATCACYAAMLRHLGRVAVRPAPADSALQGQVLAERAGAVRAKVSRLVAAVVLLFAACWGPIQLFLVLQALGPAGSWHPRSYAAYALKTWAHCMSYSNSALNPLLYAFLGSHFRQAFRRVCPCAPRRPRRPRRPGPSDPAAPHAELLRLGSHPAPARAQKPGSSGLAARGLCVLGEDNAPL
Chain of Beta-2 adrenergic receptor (Homo sapiens) (P07550 whole entry, looked up): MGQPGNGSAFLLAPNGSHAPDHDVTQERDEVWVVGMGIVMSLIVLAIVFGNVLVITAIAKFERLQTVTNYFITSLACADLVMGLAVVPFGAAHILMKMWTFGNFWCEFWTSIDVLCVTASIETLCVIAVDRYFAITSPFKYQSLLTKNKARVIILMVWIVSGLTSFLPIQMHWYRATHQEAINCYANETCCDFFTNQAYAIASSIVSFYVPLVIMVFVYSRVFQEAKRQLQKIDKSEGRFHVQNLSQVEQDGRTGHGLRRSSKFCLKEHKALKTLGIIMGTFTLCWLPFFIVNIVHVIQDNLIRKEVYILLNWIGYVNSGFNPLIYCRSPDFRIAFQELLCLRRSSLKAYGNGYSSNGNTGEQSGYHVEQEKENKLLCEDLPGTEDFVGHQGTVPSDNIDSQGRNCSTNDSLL
Chain of Muscarinic acetylcholine receptor M1 (Homo sapiens) (P11229 whole entry, looked up): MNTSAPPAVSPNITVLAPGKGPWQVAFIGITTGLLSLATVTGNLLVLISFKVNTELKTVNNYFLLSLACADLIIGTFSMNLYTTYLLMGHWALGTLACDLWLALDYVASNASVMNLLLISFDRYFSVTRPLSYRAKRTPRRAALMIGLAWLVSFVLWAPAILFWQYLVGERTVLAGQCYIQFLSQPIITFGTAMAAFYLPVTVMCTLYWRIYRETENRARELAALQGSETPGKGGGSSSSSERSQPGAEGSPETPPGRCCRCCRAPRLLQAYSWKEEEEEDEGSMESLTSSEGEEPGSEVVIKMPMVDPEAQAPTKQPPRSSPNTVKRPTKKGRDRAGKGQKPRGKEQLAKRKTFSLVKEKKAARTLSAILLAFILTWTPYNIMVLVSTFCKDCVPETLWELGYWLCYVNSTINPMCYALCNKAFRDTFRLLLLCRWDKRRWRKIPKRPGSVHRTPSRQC

COc1ccc(CCC(C)=O)cc1
inactive: all assays above

CC(C)OB(OC(C)C)OC(C)C
inactive: all assays above

CC(C)(C)C1CCC(O)CC1 (stereo not given)
inactive: all assays above

c1ccncc1
inactive: all assays above

CC(C)=CCO
inactive: all assays above

C=Cc1ccc(C)cc1
inactive: all assays above

O=Cc1ccccc1O
inactive: all assays above
